For assay [1], the target named is human Vitamin D Receptor (VDR), VDR (gene 7421) (UniProt P11473). Put plainly: ATG_VDR_TRANS: Attagene TRANS-FACTORIAL HepG2 Assay for human Vitamin D Receptor (VDR) (AID 2283022; active = hit-call score of the fitted dose curve at least 0.9, where 1 is the maximum). In short, it runs like this: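 Steps: transfect HepG2 with GAL4-UAS-driven reporter constructs; dose compounds 24 h; isolate RNA, reverse-transcribe, PCR-amplify with 6-FAM-labelled primer extension and HpaI digestion; quantify fragments by capillary electrophoresis relative to DMSO.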

The nature of assay [2]: BSK_3C_SRB: Viability Assessment in the BioMAP Diversity Plus: 3C Assay (AID 2283023).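 Note: cells read 24 h after compound dosing; fitted both ways against DMSO so a hit may be signal rise or drop.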 As to conditions: primary human endothelial cells (HUVEC). In short, it runs like this:
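Absorbance at 560 nm of sulforhodamine B-stained (0.1%) total protein served as a cytotoxicity readout in human umbilical vein endothelial cells, 24 h after chemical treatment. Signal was fitted bidirectionally relative to DMSO.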

Read-out in assay [3]: Matrix Metallopeptidase 1 (MMP1), MMP1 (gene 4312)
Nature of the assay: BSK_BE3C_MMP1: BioMAP Diversity Plus: BE3C Assay for Matrix Metallopeptidase 1 (MMP1) Biomarker Activity (AID 2283024). The note with it: primary human bronchial epithelial cells; actives raise or lower the signal. In short, it runs like this:
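In this multiplexed primary-cell system, human bronchial epithelium received chemicals for 24 h before an ELISA for MMP1. Values reflect bidirectional fits normalised to the DMSO baseline.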

Read-out in assay [4]: Pselectin, SELP (gene 6403)
Put plainly: BSK_4H_Pselectin: BioMAP Diversity Plus: 4H Assay for Pselectin Biomarker Activity (AID 2283026). The note with it: primary human endothelial cells (HUVEC); actives raise or lower the signal. In a few lines:
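Bidirectional fits against DMSO gave the endpoint. Cells: primary human umbilical vein endothelium, chemical-treated for 24 h before ELISA detection of P-selectin.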

Assay [5] is described as follows: BSK_4H_SRB: Viability Assessment in the BioMAP Diversity Plus: 4H Assay (AID 2283027).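 For AC50: curves fitted both ways versus DMSO so AC50 may be loss or gain.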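 Note: cells exposed to compound for 24 h before staining.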 As to conditions: primary human endothelial cells (HUVEC). In a few lines:
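Cytotoxicity readout: sulforhodamine B (0.1%) staining of total protein after 10% TCA fixation, measured at 560 nm in human umbilical vein endothelium at 24 h. DMSO set the baseline; fitting was bidirectional.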

Assay [6] in a line: BSK_BE3C_SRB: Viability Assessment in the BioMAP Diversity Plus: BE3C Assay (AID 2283028).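 For AC50: fitted both ways so AC50 may mark signal gain or loss versus DMSO.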 The note with it: primary human bronchial epithelial cells. In short, it runs like this:
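Cells (human bronchial epithelial, primary) are treated with chemicals, and after 24 h the parallel cultures are fixed in 10% TCA. These are then stained with 0.1% SRB and read at 560 nm. Gain or loss of signal is fitted relative to DMSO.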

Read-out in assay [7]: Thrombomodulin, THBD (gene 7056)
Nature of the assay: BSK_3C_Thrombomodulin: BioMAP Diversity Plus: 3C Assay for Thrombomodulin Biomarker Activity (AID 2283029). The note with it: primary human endothelial cells (HUVEC); actives raise or lower the signal. In a few lines:
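In a multiplexed primary-cell system, human umbilical vein endothelium received chemical and was assayed 24 h later for thrombomodulin by ELISA. Parallel cultures were SRB-stained (0.1% SRB after 10% TCA fixation, read at 560 nm) to flag cytotoxicity.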

Read-out in assay [8]: Urokinase-type plasminogen activator receptor (uPAR), PLAUR (gene 5329)
Nature of the assay: BSK_4H_uPAR: BioMAP Diversity Plus: 4H Assay for Urokinase-type plasminogen activator receptor (uPAR) Biomarker Activity (AID 2283030). As to conditions: primary human endothelial cells (HUVEC); actives raise or lower the signal. In short, it runs like this:
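Cell-surface uPAR ELISA signal, measured 24 h after dosing human umbilical vein endothelial cells, was analyzed with bidirectional fitting relative to DMSO. Parallel SRB staining of total protein tracked overt cytotoxicity.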

Read-out in assay [9]: Vascular endothelial growth factor receptor 2 (Homo sapiens) (UniProt P35968)
Put plainly: BSK_4H_VEGFRII: BioMAP Diversity Plus: 4H Assay for Vascular endothelial growth factor receptor 2 (VEGFR2) Biomarker Activity (AID 2283031).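 For AC50: cell-surface VEGFR2 protein level quantified by ELISA.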 As to conditions: primary human endothelial cells (HUVEC); actives raise or lower the signal. In short, it runs like this:
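ELISA read-out of VEGFRII in primary human umbilical vein endothelium, taken 24 h after chemical treatment. Responses are expressed relative to DMSO, with bidirectional fitting.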

Read-out in assay [10]: Human Leukocyte Antigen - DR isotype (HLADR), HLA-DRA (gene 3122)
Nature of the assay: BSK_BE3C_HLADR: BioMAP Diversity Plus: BE3C Assay for Human Leukocyte Antigen - DR isotype (HLADR) Biomarker Activity (AID 2283032). As to conditions: primary human bronchial epithelial cells; actives raise or lower the signal. In a few lines:
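BioMAP BE3C format: human bronchial epithelium, 24 h compound treatment, ELISA detection of HLA-DR, with bidirectional analysis relative to DMSO.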

“And” between values parts separate entries of the source, which are not always exact repeats. Equal values may be shown once. Records with an inconclusive call do not appear. Some compounds were tested as several samples or in several runs, with calls that do not always agree. The source made the active and inactive calls. Rule for the calls, unless noted: active = hit-call score of the fitted dose curve at least 0.9, where 1 is the maximum; inactive = score below 0.9.

Chain of human Vitamin D Receptor (VDR), VDR (gene 7421) (P11473 whole entry, looked up, the tested form may be a part): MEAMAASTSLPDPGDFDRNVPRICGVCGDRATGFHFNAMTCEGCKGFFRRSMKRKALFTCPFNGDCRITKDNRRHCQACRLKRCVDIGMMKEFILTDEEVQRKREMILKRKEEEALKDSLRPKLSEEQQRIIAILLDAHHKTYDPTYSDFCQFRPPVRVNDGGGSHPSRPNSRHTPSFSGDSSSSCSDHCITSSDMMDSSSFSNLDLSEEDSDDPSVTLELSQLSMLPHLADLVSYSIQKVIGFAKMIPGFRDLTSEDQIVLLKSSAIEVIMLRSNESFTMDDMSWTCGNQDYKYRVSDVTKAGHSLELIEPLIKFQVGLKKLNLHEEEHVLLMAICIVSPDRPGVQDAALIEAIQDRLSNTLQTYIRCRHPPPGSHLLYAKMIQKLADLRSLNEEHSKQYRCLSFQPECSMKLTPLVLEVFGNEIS

As a reminder, the AC50 is the midpoint of the concentration-response curve, whichever way the signal moves. Consider `CC1(C)CCC[C@]2(C)[C@H]3CCO[C@]3(C)CC[C@@H]12`, for which the result in [1], in [3], in assay [4], in assay [6], in assay [8] and in assay [9] was inactive. Further, the AC50 was 34.9 µM (active) and 39.2 µM (active) in assay [2]; 33.4 µM (active) in assay [4]; 32.1 µM (active) and 33.9 µM (active) in assay [5]; 30 µM (active) in assay [6]; 14.6 µM (active) and 17.3 µM (active) in [7]; 34.2 µM (active) in assay [8]. For the same compound, the AC50 in assay [9] is 31.9 µM (active); in [10], 23.9 µM (active) and 28.6 µM (active).
In the case of `C=C(C)C(=O)OCCOC1CC2CC1C1C=CCC21` (stereo not drawn), the result in assay [1] was inactive.
Turning to `CC(=O)c1c(C)c([N+](=O)[O-])c(C(C)(C)C)c([N+](=O)[O-])c1C`, the outcome in [2], in assay [3], in assay [4], in assay [5], in assay [6] and in assay [7] was inactive. In addition, the result in [8], in assay [9] and in [10] was inactive.
Take `CS(=O)(=O)c1ccc(C2=C(c3ccccc3)C(=O)OC2)cc1`: the outcome in assay [2], in assay [3], in assay [4], in assay [5], in assay [6] and in assay [7] was inactive. The result in assay [8], in assay [9] and in assay [10] was inactive.
For the compound `Cc1cc(CCC(=O)OCCOCCOCCOC(=O)CCc2cc(C)c(O)c(C(C)(C)C)c2)cc(C(C)(C)C)c1O`, the AC50 in assay [2] is 28.1 µM (active). The result in assay [3], in assay [4], in [5], in [6], in [7] and in assay [8] was inactive. Besides, the outcome in assay [9] and in [10] was inactive.
On to `CC1(C)C2=CCCC(C)(C)[C@]23CC[C@H]1C3`, for which the values for the AC50 in assay [2], in assay [4] and in assay [10] were 30.4 µM (active), 20 µM (active) and 20 µM (active), respectively. Further, the result in [3], in assay [5], in assay [6], in assay [7], in [8] and in [9] was inactive.
As to `CCN(CC)C(=O)N(CC)CC`, the result in [1], in [2], in [3], in [4], in assay [5] and in assay [6] was inactive. Besides, the outcome in assay [7], in [8], in [9] and in assay [10] was inactive.
As to `COc1ccc(OC)c(N=Nc2c(O)ccc3ccccc23)c1`, the outcome in [2], in assay [3], in [5], in assay [8] and in assay [9] was inactive. In addition, the AC50 in assay [4] is 5.42 µM (active); in [6] it was 5.55 µM (active); in assay [7] it was 9.48 µM (active); in assay [10] it was 3.41 µM (active).
Turning to `CCCCCCC(CO)CCCC` (stereo not drawn), the result in assay [2], in assay [3], in assay [4], in [5], in assay [6] and in assay [7] was inactive. The outcome in assay [8], in assay [9] and in assay [10] was inactive.
With `O=CN1CCOCC1`, the outcome in assay [2], in assay [3], in [4], in [5], in assay [6] and in assay [7] was inactive. For the same compound, the outcome in [8], in assay [9] and in assay [10] was inactive.

The values are drawn from PubChem BioAssay (EPA / NIEHS).
